Screening data deposited in PubChem by National Center for Advancing Translational Sciences (NCATS).
G9a block: G9a (human) methyltransferase inhibition; G9a H3K9 monomethylation, AlphaScreen, 2 h; Potency, µM (series often up to 102 µM), for the others: top-dose activity, negative = inhibition, most hits filed as inhibitors; actives 8.8% (n = 350,000); note: % is set by controls: 0 for no effect and ±100 for the full control effect; nearly all actives have a fitted effect of over 75% in size
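AlphaScreen read-out: biotin-H3K9 peptide (500 nM) methylation by 20 nM enzyme with 20 uM SAM, 2 h at room temperature after 15 min compound preincubation; anti-monomethyl H3K9 antibody plus donor/acceptor beads, 10 min dark.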
BAZ2B block: inhibitors of human BAZ2B bromodomain; Q9UIF8; AlphaScreen BAZ2B-H3K14Ac peptide displacement; Potency, µM (doses to about 114 µM), without a hit: at the highest dose activity change, negative = inhibition, usual class: inhibitors; actives 4.4% (n = 360,000); AID 504333; note: % is set by controls: 0 for no effect and ±100 for the full control effect; nearly all actives have a fitted effect of over 60% in size
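Compounds, titrated to a top concentration of 110 uM, were incubated 30 min at room temperature with preformed BAZ2B/acetyl-K14 H3 peptide complex (50 nM each). Proximity signal was measured by AlphaScreen after 20 min with beads.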
HP1b binding inh: blocks HP1-beta chromodomain binding to methylated histone tails. P83916. AlphaScreen HP1-beta / biotin-H3K9me3 peptide binding. Potency, µM (top dose mostly 114 µM), for the others: top-dose activity change, negative = inhibition, hits mostly inhibitors. actives 0.56% (n = 390,000). AID 540317; note: nearly all actives have a fitted effect of over 70% in size
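HP1-beta protein (50 nM final) preincubated 30 min at room temperature with biotinylated H3(1-18)K9me3 peptide (50 nM) in PBS pH 7.4, 0.01% Tween-20, then compound added for 30 min. AlphaScreen streptavidin donor/nickel chelate acceptor beads (10 ug/mL final), 30 min dark, luminescence read.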
GLS inhibitor: blocks human kidney-isoform glutaminase activity | O94925 | GLS enzymatic activity, qHTS titration | Potency, µM (doses to about 45.5 µM), for the others: top-dose activity change, negative = inhibition, most hits filed as inhibitors | actives 0.21% (n = 410,000) | AID 624170; note: % is set by controls: 0 for no effect and ±100 for the full control effect
Target sequence (O94925 whole entry, looked up, canonical isoform): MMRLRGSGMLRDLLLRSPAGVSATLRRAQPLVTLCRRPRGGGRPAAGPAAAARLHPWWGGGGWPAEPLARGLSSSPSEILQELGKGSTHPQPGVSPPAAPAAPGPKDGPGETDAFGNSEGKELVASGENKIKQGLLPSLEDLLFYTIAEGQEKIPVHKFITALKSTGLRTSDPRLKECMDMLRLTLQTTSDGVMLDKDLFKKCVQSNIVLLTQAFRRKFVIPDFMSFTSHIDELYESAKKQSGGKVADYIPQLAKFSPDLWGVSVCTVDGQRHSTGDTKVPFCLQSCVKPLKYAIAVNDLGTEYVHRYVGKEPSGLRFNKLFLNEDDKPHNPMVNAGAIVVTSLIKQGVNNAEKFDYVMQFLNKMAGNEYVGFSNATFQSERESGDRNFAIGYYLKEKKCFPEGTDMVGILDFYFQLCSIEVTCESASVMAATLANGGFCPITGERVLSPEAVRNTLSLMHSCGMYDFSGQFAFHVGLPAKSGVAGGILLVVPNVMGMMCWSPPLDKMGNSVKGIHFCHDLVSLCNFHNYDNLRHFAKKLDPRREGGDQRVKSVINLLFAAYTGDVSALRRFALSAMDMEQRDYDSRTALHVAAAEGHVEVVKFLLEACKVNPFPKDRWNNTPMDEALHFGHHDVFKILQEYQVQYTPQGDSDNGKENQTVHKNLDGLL
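Enzyme dispensed in phosphate buffer (45 mM, pH 8.2, 0.02% Tween-20), compounds pinned in, then 1 mM L-glutamine solution and the glutamate oxidase–HRP–Amplex Red mix added; fluorescence read immediately and again after 30 min at room temperature.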
JMJD2A Tudor: blocks the human JMJD2A Tudor domain; O75164; AlphaScreen JMJD2A-Tudor / H3K4me3 peptide binding; Potency, µM (highest dose often 114 µM), inactives show top-dose activity change, negative = inhibition, usual class: inhibitors; actives 4.4% (n = 390,000); AID 504339; note: % is set by controls: 0 for no effect and ±100 for the full control effect; nearly all actives have a fitted effect of over 50% in size
Numbers without * were called inactive; ? = inconclusive; / = no result shown; ! = not active in a repeat; [ ] = another dose, or the depositor's remark. Rows were chosen to be rich in hits. Some 10% of all compounds tested hit in one or more screens of this group. Calls come from the whole dose curve; as a rule, active = well fitted curve in the direction sought with a large enough effect; inconclusive = small, poorly fitted or top-dose-only effect, or another doubt; inactive = no such curve, though single readings can be large; an effect the other way counts as inactive or inconclusive. Potency is the fitted concentration of half-maximal effect.

SMILES	G9a block	BAZ2B block	HP1b binding inh	GLS inhibitor	JMJD2A Tudor
Cc1cc(C)c[n+](CC(=O)c2ccc(C)c([N+](=O)[O-])c2)c1	/	-7%	38%	-3%	-5%
C=CCOc1cccc(/C=C2\C(=O)N(Cc3ccc(C)cc3)C(C)=C2C(=O)OC)c1	-9%[59 µM]	-10%	51%	-3%	3%
O=C(Cc1ccccc1)N(Cc1cccnc1)c1nc2c(F)cccc2s1	6%[59 µM]	-6%	26%	3%	40µM*
CCOc1ccc(CNC(=O)c2ccccc2NC(=O)C2=CSCCO2)cc1	-11%	-17%	-2%	8%	32µM*
O=C1NC(c2ccco2)Nc2sc3c(c21)CCN(Cc1ccccc1)C3 (stereo not given)	28µM*	?	-13%	-3%	?
Cc1c(Cl)cccc1NC(=O)N1CCOc2ccccc21	5%[59 µM]	-5%	34%	1%	-13%
Cc1sc2ncnc(N3CCC(C(=O)Nc4nc(-c5ccc(F)cc5)cs4)CC3)c2c1C	-53%	4%	9%	-3%	-17%
CS(=O)(=O)c1ccccc1-c1nnc(NC(=O)c2ccc3ncsc3c2)o1	-14%[2.33 µM]	50µM*	61%	-4%	56µM*
CNC(=O)OCc1cccc(COC(=O)NC)n1	45µM*!	?	32%	1%	-5%
COc1ccc(NC(=S)NNC(=O)c2cccs2)cc1	40µM*	-2%	7%	26%	-11%
CCOC(=O)/C(N=Nc1c(C)n(C)n(-c2ccccc2)c1=O)=C(/O)c1ccccc1	5%	?	27%	-19%	-1%
O=[N+]([O-])c1ccc(Sc2ncccn2)c([N+](=O)[O-])c1	/	-30%	10%	1%	-22%
COc1ccc(C(=O)N/N=C/c2ccc(N3CCOCC3)o2)cc1OC	8.9µM*	-28%	-7%	-4%	-36%
CCN(CC)c1ccc(C(=C2C=CC(=[N+](CC)CC)C=C2)c2ccc(S(=O)(=O)O)cc2S(=O)(=O)[O-])cc1	/	/	22µM*	-7%	?
CCN1CCN(c2cc(C)c3cc(NC(=S)N4CCN(c5ccccc5F)CC4)ccc3n2)CC1	45µM*	?	-6%	0%	?
Cc1cc(OCC(=O)Nc2cc(-c3nn4c(C)nnc4s3)ccc2C)ccc1Cl	-3%	12%	18%	?	56µM*
CCC(C(=O)N1CCCC1)n1nc(C)c2c(C)n(-c3ccccc3)nc2c1=O (stereo not given)	6%	-17%	76%	-3%	-16%
S=c1[nH]nc(-c2ccccc2)n1/N=C/c1ccc(-c2ccccc2Cl)o1	?	-13%	-15%	0%	?
Cc1ccc(OCc2ccc(-c3nc(C#N)c(N4CCC(C)CC4)o3)o2)cc1	10µM*	?	-21%	-12%	-34%
O=C1C(=O)N(CCN2CCOCC2)C(c2cccc(Cl)c2)/C1=C(\O)c1ccc2c(c1)OCCO2 (stereo not given)	35µM*	?	5%	13%	-16%
Brc1ccc(-c2cnnc(N3CCCC3)n2)cc1	71µM*	2%	26%	-6%	-11%
CCS(=O)(=O)Nc1ccc(C2=NN(C(=O)c3ccccc3)C(c3cccs3)C2)cc1 (stereo not given)	28µM*	79µM*	34%	0%	-22%
CCOc1cc(N2CCOCC2)c(OCC)cc1NC(=O)CN1CCCC1	3.2µM*	13µM*	4%	6%	?
COc1cc(C=NNc2ccc(S(=O)(=O)Nc3ccccc3C(=O)O)cc2[N+](=O)[O-])ccc1O	/	/	?	-10%	25µM*
CCC(C)(C)n1nnnc1C(C(C)C)N(CCN1CCOCC1)Cc1cc2cccc(C)c2[nH]c1=O (stereo not given)	20%[12.7 µM]	6%	57%	-20%	-20%
SMILES	G9a block	BAZ2B block	HP1b binding inh	GLS inhibitor	JMJD2A Tudor
Cn1c(=O)[nH]c(=O)c2c1nc(SCC(O)CO)n2CCCc1ccccc1 (stereo not given)	-4%	-28%	68%	-5%	-4%
CC(=O)c1cccc(CN2CCC(CO)(CCCc3ccccc3)CC2)c1	/	-2%	40%	4%	-13%
O=C(CNS(=O)(=O)c1ccc(Br)cc1Cl)OCC(=O)c1ccc[nH]1	?	-4%	21%	3%	-25%
CCCC(=O)OCC(=O)Nc1ccc2c(c1)OCO2	-16%	-2%	14%	2%	-1%
C=CCn1c(C)cc(-c2csc(NC(=O)CCc3nc4ccccc4c(=O)[nH]3)n2)c1C	32µM*	?	-2%	-4%	-26%
COc1ccc(OCc2ccc(-c3nc(C#N)c(N4CCC(C)CC4)o3)o2)cc1	3.5µM*	3.5µM*	?	-4%	?
CCOC(=O)C1CCN(Cc2coc3c(Cl)cc(Cl)cc3c2=O)CC1	11µM*	?	-7%	3%	20µM*
COC(=O)COc1ccc(C(C2C(=O)CC(C)(C)CC2=O)C2C(=O)CC(C)(C)CC2=O)cc1	32µM*	12%	52%	28%	13%
COc1cccc(N2CCN(C(=O)c3ccc4nc(N5CCCCC5)sc4c3)CC2)c1	40µM*	-6%	-10%	12%	?
CCc1cc(C(c2ccccn2)N2CCN(C)CC2)c(NC(=O)c2ccccc2)s1 (stereo not given)	40µM*	-36%	7%	3%	?
Cc1cc(C)c(C(=O)COc2cccnc2[N+](=O)[O-])cc1C	7.1µM*	50µM*	3%	10%	56µM*
Cc1ccc(CNC(=O)C(C(=O)NCc2ccc(C)o2)c2ncc(C(F)(F)F)cc2Cl)o1	?	?	38%	1%	-4%
CCSC1(SCC)N=C(N)C2(C#N)C(c3ccc(F)cc3)C12C#N (stereo not given)	40µM*	-23%	44%	8%	-6%
COCC(C)OC(=O)C(C#N)c1nc2ccccc2nc1N1CCN(Cc2ccccc2)CC1 (stereo not given)	45µM*	?	-7%	10%	-19%
COc1ccc(C(CC(=O)O)NC(=O)COc2cc(C)ccc2C)cc1OC (stereo not given)	32µM*	/	4%	1%	-13%
O=C(c1cccc(S(=O)(=O)N2CCc3ccccc32)c1)N1CCN(c2ccccc2)CC1	22µM*	4%	-9%	5%	-33%
CC(=O)C1=C(C)NC(SCc2cccc3ccccc23)=C(C#N)C1c1ccco1 (stereo not given)	32µM*	-8%	37%	-1%	10µM*
O=C(CSc1nnc(-c2ccc(O)cc2)o1)NNC(=O)c1ccncc1	18µM*	?	8%	0%	?
CCn1c(=O)n(CC)c2cc(N3CCCC3)c(NC(=O)c3cc(Cl)ccc3OC)cc21	40µM*	25µM*	?	11%	50µM*
Cc1cc(OCC(=O)Nc2ccncc2)ccc1Cl	/	?	45%	2%	-17%
O=C(O)CCCN1C(=O)C(=O)/C(=C(/O)c2ccccc2)C1/C=C/c1ccccc1 (stereo not given)	22%[0.501 µM]	?	2%	?	45µM*
Cc1cc(NC(=O)CSc2nc3ccccc3n2CCC#N)no1	-6%	-15%	15%	0%	3%
